Results reported in PubChem BioAssay (NCI).
Compounds without any hit were thinned out: in the full panel of roughly 79,000, 15% have a hit. Activity calls are given as the source filed them. Rule as the data show it: active = growth inhibition above about 70%; inactive = the rest.

Tests used:
[1] = NCI Yeast Anticancer Drug Screen. Data for the rad52 strain (AID 147);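 also: 0% = growth of vehicle-treated control cultures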; settings: S. cerevisiae rad52 mutant growth inhibition, stronger effect = higher value
How it was run: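 Measured: yeast growth inhibition. System: strain with a defined DNA damage repair alteration. Reference: vehicle-treated control cultures.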

[2] = NCI Yeast Anticancer Drug Screen. Data for the wt1 strain (AID 149);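 also: 0% = growth of vehicle-treated wt1 cultures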; settings: S. cerevisiae wt1 strain (SPY 50644) growth inhibition, stronger effect = higher value
How it was run: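 Each compound is tested on wt1 yeast and the loss of growth versus vehicle gives the inhibition value.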

[3] = NCI Yeast Anticancer Drug Screen. Data for the rad50 strain (AID 155);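 also: 0% = growth of vehicle-only cultures of the same strain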; settings: S. cerevisiae rad50 strain growth inhibition, stronger effect = higher value
How it was run: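 Vehicle-treated cultures provide the reference for the growth inhibition reported for compound-exposed, repair-deficient yeast.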

[4] = NCI Yeast Anticancer Drug Screen. Data for the mec2-1 strain (AID 157); settings: S. cerevisiae mec2-1 strain, stronger effect = higher value
How it was run: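 Test agents were screened against the mec2-1 yeast strain, with defined DNA repair or cell cycle alteration. Growth was scored as inhibition against vehicle-only controls.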

[5] = NCI Yeast Anticancer Drug Screen. Data for the sgs1 mgt1 strain (AID 161);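 also: 0% = growth of cultures given vehicle only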; settings: S. cerevisiae sgs1 mgt1 strain, stronger effect = higher value
How it was run: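 Read-out: growth inhibition vs vehicle controls. Cells: mutant yeast strain deficient in DNA damage repair.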

[6] = NCI Yeast Anticancer Drug Screen. Data for the CLN2oe strain (AID 163);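 also: 0% = growth of vehicle-only control cultures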; settings: S. cerevisiae CLN2oe strain, stronger effect = higher value
How it was run: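 Here, growth inhibition in a cell-cycle-altered yeast strain after compound exposure was quantified against vehicle control growth.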

[7] = NCI Yeast Anticancer Drug Screen. Data for the cln2 rad14 strain (AID 165);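 also: 0% = growth equal to vehicle treated cultures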; settings: S. cerevisiae cln2 rad14 strain, stronger effect = higher value
How it was run: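 Growth of compound-exposed yeast (cln2 rad14 genotype) measured and expressed as inhibition relative to vehicle.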

[8] = NCI Yeast Anticancer Drug Screen. Data for the bub3 strain (AID 167); settings: S. cerevisiae bub3 mutant strain, stronger effect = higher value
How it was run: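 Mutant yeast screening strain plus compound; vehicle-treated cultures serve as the 0% inhibition reference.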

[9] = NCI Yeast Anticancer Drug Screen. Data for the sgs1 strain (AID 173);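 also: 0% = growth of vehicle-only control cultures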; settings: S. cerevisiae sgs1 mutant, stronger effect = higher value
How it was run: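 Relative growth inhibition, referenced to vehicle, was determined in a yeast strain with a defined alteration affecting DNA damage repair or cell cycle control after compound exposure.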

[10] = NCI Yeast Anticancer Drug Screen. Data for the mlh1 rad18 strain (AID 175); settings: S. cerevisiae mlh1 rad18 strain growth inhibition, stronger effect = higher value
How it was run: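 In this whole-cell yeast screen, a strain with altered DNA damage repair is challenged with compound, and its growth is measured against matched vehicle-treated controls.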

[11] = NCI Yeast Anticancer Drug Screen. Data for the rad18 strain (AID 177); settings: S. cerevisiae rad18 mutant growth inhibition, stronger effect = higher value
How it was run: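 Screen uses a yeast strain with a defined lesion in DNA damage repair; compound effect is read as loss of growth compared to untreated vehicle cultures.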

[12] = NCI Yeast Anticancer Drug Screen. Data for the mgt1 strain (AID 153); settings: S. cerevisiae mgt1 mutant growth inhibition, stronger effect = higher value
How it was run: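 After exposure of the mgt1 yeast mutant to compound, growth was measured and reported as inhibition compared with vehicle controls.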

[13] = NCI Yeast Anticancer Drug Screen. Data for the rad14 strain (AID 159);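 also: 0% = growth of vehicle-treated control cultures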; settings: S. cerevisiae rad14 strain growth inhibition, stronger effect = higher value
How it was run: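 Inhibition of growth is reported for a repair-deficient yeast mutant following compound treatment, calculated relative to cultures that received vehicle.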

[14] = NCI Yeast Anticancer Drug Screen. Data for the wt2 strain (AID 169); settings: S. cerevisiae wt2 strain growth inhibition, stronger effect = higher value
How it was run: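 Genetically defined yeast strains from a DNA-repair/cell-cycle panel were used. Compound-exposed yeast growth was measured, and the inhibition was calculated relative to vehicle treatment.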

[15] = NCI Yeast Anticancer Drug Screen. Data for the mlh1 strain (AID 171);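 also: 0% = growth of vehicle-treated control cultures of the same strain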; settings: S. cerevisiae mlh1 strain growth inhibition, stronger effect = higher value
How it was run: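 Here the genetically defined yeast mutant is grown with each compound, and the extent to which its growth falls below that of vehicle-exposed cells is reported.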

[16] = at 5.0 µM (retest, dose inferred, filed as 0.5)
[17] = at 50.0 µM (retest, dose inferred, filed as 5.0)

Measured: growth inhibition

O=C(O)c1c2ccc(Cl)cc2nc2[nH]c(=O)[nH]c(=O)c12
inactive: [1]; at 1.2 µM -38% | [1]; at 3.7 µM -34% | [1]; at 11.0 µM -25% | [1]; at 33.0 µM -30% | [1]; at 100.0 µM -13% | [2]; at 1.2 µM -37% | [2]; at 3.7 µM -35% | [2]; at 11.0 µM -44% | [2]; at 33.0 µM -38% | [2]; at 100.0 µM -18% | [3]; at 1.2 µM -56% | [3]; at 3.7 µM -28% | [3]; [16] 47% | [3]; at 11.0 µM -32% | [3]; at 33.0 µM -23% | [3]; [17] 45% | [3]; at 50.0 µM 29.4% | [3]; at 100.0 µM 36% | [4]; at 1.2 µM -63% | [4]; at 3.7 µM -50% | [4]; [16] 47% | [4]; at 11.0 µM -37% | [4]; at 33.0 µM -43% | [4]; [17] 52% | [4]; at 50.0 µM 36.9% | [4]; at 100.0 µM -30% | [5]; [16] 13% | [5]; [17] 26% | [5]; at 50.0 µM 27.6% | [6]; at 1.2 µM -45% | [6]; at 3.7 µM -33% | [6]; at 11.0 µM -24% | [6]; at 33.0 µM -13% | [6]; at 100.0 µM -1% | [7]; [16] 64% | [7]; [17] 12% | [7]; at 50.0 µM 9.2% | [8]; at 1.2 µM -57% | [8]; at 3.7 µM -40% | [8]; [16] 36% | [8]; at 11.0 µM -29% | [8]; at 33.0 µM -5% | [8]; at 100.0 µM 50% | [9]; at 1.2 µM -39% | [9]; at 3.7 µM -31% | [9]; at 11.0 µM -26% | [9]; at 33.0 µM -10% | [9]; at 100.0 µM 1% | [10]; [16] 45% | [10]; [17] 54% | [10]; at 50.0 µM 31.7% | [11]; at 1.2 µM -21% | [11]; at 3.7 µM -17% | [11]; at 11.0 µM -9% | [11]; at 33.0 µM -1% | [11]; at 100.0 µM 7%
active: [8]; [17] 82% | [8]; at 50.0 µM 79.5%

S=C1N(c2ccc(Cl)cc2)C2=C(N=Nc3ccccc3)C(=Nc3ccccc3S2)N1c1ccccn1
active: [1]; at 33.0 µM 98% | [1]; at 100.0 µM 99% | [2]; at 100.0 µM 85% | [12]; at 33.0 µM 99% | [12]; at 100.0 µM 99% | [3]; at 33.0 µM 95% | [3]; [17] 99% | [3]; at 50.0 µM 98.5% | [3]; at 100.0 µM 99% | [4]; at 33.0 µM 99% | [4]; [17] 100% | [4]; at 50.0 µM 98.5% | [4]; at 100.0 µM 99% | [13]; at 33.0 µM 90% | [13]; at 100.0 µM 99% | [5]; [17] 99% | [5]; at 50.0 µM 99% | [7]; [17] 99% | [7]; at 50.0 µM 98.5% | [8]; at 33.0 µM 84% | [8]; [17] 99% | [8]; at 50.0 µM 98.3% | [8]; at 100.0 µM 98% | [15]; at 33.0 µM 94% | [15]; at 100.0 µM 99% | [9]; at 33.0 µM 98% | [9]; at 100.0 µM 99% | [10]; [17] 99% | [10]; at 50.0 µM 99% | [11]; at 33.0 µM 94% | [11]; at 100.0 µM 99%
inactive: [1]; at 1.2 µM 8% | [1]; at 3.7 µM 16% | [1]; at 11.0 µM 51% | [2]; at 1.2 µM -3% | [2]; at 3.7 µM -3% | [2]; at 11.0 µM 3% | [2]; at 33.0 µM 29% | [12]; at 1.2 µM 13% | [12]; at 3.7 µM 15% | [12]; at 11.0 µM 66% | [3]; at 1.2 µM 6% | [3]; at 3.7 µM 12% | [3]; [16] 41% | [3]; at 11.0 µM 42% | [4]; at 1.2 µM 20% | [4]; at 3.7 µM 23% | [4]; [16] 3% | [4]; at 11.0 µM 62% | [13]; at 1.2 µM 14% | [13]; at 3.7 µM 19% | [13]; at 11.0 µM 40% | [5]; [16] 54% | [6]; at 1.2 µM -3% | [6]; at 3.7 µM -7% | [6]; at 11.0 µM 3% | [6]; at 33.0 µM 24% | [6]; at 100.0 µM 69% | [7]; [16] 13% | [8]; at 1.2 µM 22% | [8]; at 3.7 µM 22% | [8]; [16] 53% | [8]; at 11.0 µM 41% | [14]; at 1.2 µM -1% | [14]; at 3.7 µM -1% | [14]; at 11.0 µM 4% | [14]; at 33.0 µM 23% | [14]; at 100.0 µM 50% | [15]; at 1.2 µM 9% | [15]; at 3.7 µM 12% | [15]; at 11.0 µM 29% | [9]; at 1.2 µM 9% | [9]; at 3.7 µM 19% | [9]; at 11.0 µM 52% | [10]; [16] 32% | [11]; at 1.2 µM 9% | [11]; at 3.7 µM 16% | [11]; at 11.0 µM 44%

O=C1c2ccccc2C(=O)c2c(O)c(NCCNCCO)cc(O)c21
active: [1]; at 33.0 µM 88% | [1]; at 100.0 µM 92% | [2]; at 33.0 µM 71% | [2]; at 100.0 µM 83% | [12]; at 33.0 µM 91% | [12]; at 100.0 µM 96% | [3]; at 33.0 µM 89% | [3]; [17] 93% | [3]; at 50.0 µM 87.3% | [3]; at 100.0 µM 94% | [4]; at 33.0 µM 84% | [4]; [17] 96% | [4]; at 50.0 µM 87.2% | [4]; at 100.0 µM 86% | [13]; at 33.0 µM 95% | [13]; at 100.0 µM 95% | [5]; [17] 97% | [5]; at 50.0 µM 85.2% | [6]; at 33.0 µM 82% | [6]; at 100.0 µM 93% | [8]; at 33.0 µM 90% | [8]; [17] 97% | [8]; at 50.0 µM 70.7% | [8]; at 100.0 µM 91% | [14]; at 11.0 µM 73% | [14]; at 33.0 µM 81% | [14]; at 100.0 µM 93% | [15]; at 33.0 µM 91% | [15]; at 100.0 µM 94% | [9]; at 33.0 µM 93% | [9]; at 100.0 µM 94% | [10]; [17] 95% | [10]; at 50.0 µM 90.3% | [11]; at 33.0 µM 89% | [11]; at 100.0 µM 94%
inactive: [1]; at 1.2 µM -31% | [1]; at 3.7 µM -13% | [1]; at 11.0 µM 6% | [2]; at 1.2 µM 1% | [2]; at 3.7 µM -1% | [2]; at 11.0 µM 9% | [12]; at 1.2 µM 0% | [12]; at 3.7 µM 4% | [12]; at 11.0 µM 36% | [3]; at 1.2 µM -9% | [3]; at 3.7 µM -1% | [3]; [16] 19% | [3]; at 11.0 µM 21% | [4]; at 1.2 µM -3% | [4]; at 3.7 µM -12% | [4]; [16] 23% | [4]; at 11.0 µM 11% | [13]; at 1.2 µM -5% | [13]; at 3.7 µM -2% | [13]; at 11.0 µM 40% | [5]; [16] 35% | [6]; at 1.2 µM 21% | [6]; at 3.7 µM 33% | [6]; at 11.0 µM 29% | [7]; [16] 11% | [7]; [17] 57% | [7]; at 50.0 µM 65.5% | [8]; at 1.2 µM 13% | [8]; at 3.7 µM 21% | [8]; [16] 39% | [8]; at 11.0 µM 45% | [14]; at 1.2 µM -16% | [14]; at 3.7 µM -4% | [15]; at 1.2 µM -23% | [15]; at 3.7 µM -13% | [15]; at 11.0 µM 44% | [9]; at 1.2 µM -4% | [9]; at 3.7 µM 12% | [9]; at 11.0 µM 48% | [10]; [16] 58% | [11]; at 1.2 µM -13% | [11]; at 3.7 µM -3% | [11]; at 11.0 µM 20%
